Compound activity (PubChem)
This is a sample that favours compounds with a hit; in the whole collection about 0.88% have one here.
pAkt inh: inhibitors of Akt phosphorylation; Neuro2A IGF-stimulated pAkt S473 HTRF, 20 min; active compounds read low; activity change, % for hits at 50 µM; hit rate 0.32% among 360,000; AID 651550; in the data active means activity change below about -80%; inconclusive means mostly about -51% to -80%; further: on the % scale 0 is the no-effect control and ±100 the full control effect
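Single-point screen (50 µM final compound) in Neuro2A cells stimulated 20 min with 6 nM IGF at 37 deg C. After lysis, Ser473-phosphorylated Akt read by HTRF (ex 330 nm, em 615/665 nm) as the 665/615 ratio.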
Six1-Eya2 blk: Six1/Eya2 interaction inhibition; AlphaScreen GST-Six1/His-Eya2 binding, biochemical; active compounds read low; AID 651725; activity change, % (no concentration beside the values); hit rate 0.56% among 360,000; further: on the % scale 0 is the no-effect control and ±100 the full control effect
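AlphaScreen with GST-Six1 and His-Eya2 (5X mix: 250 nM and 500 nM), glutathione donor and nickel acceptor beads; buffer 50 mM Tris pH 8.0, 300 mM NaCl, 1 mM TCEP; 1 h at 37 C in the dark.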
CtBP-E1A blk: inhibitors of CtBP/E1A interaction; AlphaScreen GST-E1A/His-CtBP binding, 1536-well; active compounds read low; activity change, % (concentration not given with the values); hit rate 0.49% among 340,000; further: on the % scale 0 is the no-effect control and ±100 the full control effect
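Homogeneous bead-based format: GST-tagged E1A captured on glutathione donor beads, His-tagged CtBP on nickel acceptor beads; compounds precede bead addition by 2 h at 37 °C.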
RGS4 inh: inhibitors of human regulator of G protein signaling 4. Transcreener GDP fluorescence polarization, RGS4-accelerated GTP hydrolysis. Potency, µM (doses to about 114 µM), inactives show at the highest dose activity change, negative = inhibition, most hits filed as inhibitors. hit rate 0.039% among 390,000. AID 504845; active means well fitted curve in the direction sought with a large enough effect; inconclusive means small, poorly fitted or top-dose-only effect, or another doubt; inactive means no such curve, though single readings can be large; an effect the other way counts as inactive or inconclusive; further: potency means the concentration at half of the fitted maximal effect; on the % scale 0 is the no-effect control and ±100 the full control effect; nearly all actives have a fitted effect of over 75% in size
Target sequence (P49798 whole entry, looked up): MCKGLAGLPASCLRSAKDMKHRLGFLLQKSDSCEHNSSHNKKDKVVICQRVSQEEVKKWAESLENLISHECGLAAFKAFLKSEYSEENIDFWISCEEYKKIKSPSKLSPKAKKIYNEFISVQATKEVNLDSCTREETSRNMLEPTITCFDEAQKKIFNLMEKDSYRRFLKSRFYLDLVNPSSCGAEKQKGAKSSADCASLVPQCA
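MLSMR compounds (23 nl, pin-transferred) preincubated 10 min at room temperature with a 500nM (2x) first reagent, then RGS4 at 900nM (2x) plus Transcreener GDP mix added; fluorescence polarization (620/688 nm) read before and after 90 min at 30 °C.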
GRP78 ERSR act: ER stress response induction in glioma. U87-MG GRP78 promoter luciferase reporter, 16 h. Potency, µM, inactives show at the highest dose activation, hits mostly activators. hit rate 0.02% among 420,000; active means well fitted curve in the direction sought with a large enough effect; inconclusive means small, poorly fitted or top-dose-only effect, or another doubt; inactive means no such curve, though single readings can be large; an effect the other way counts as inactive or inconclusive; further: potency means the concentration at half of the fitted maximal effect; series mostly up to about 76 µM; % of control where 0% means no effect; nearly all actives have a fitted effect of over 35% in size
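Stably transfected U87-MG glioma cells carrying a GRP78-based luciferase sensor; 16 h compound incubation. Luminescence end-point read 10 min after Bright-Glo addition at room temperature.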
* marks the source's active call; other numbers are inactive results. Unless noted, no stated cut-off is given here; in the data, active means activity change below about -65%; inconclusive means mostly about -30% to -63%; inactive means weaker than that.

O=C1C=C(Nc2ccc(O)cc2)C(=O)c2ccccc21 was read as pAkt inh inactive, Six1-Eya2 blk inconclusive, CtBP-E1A blk -30, RGS4 inh -4% and GRP78 ERSR act -2%.
CC(C)Nc1nnc(SCC(=O)Nc2ccc3c(c2)C(=O)c2ccccc2C3=O)s1 was read as pAkt inh inactive, Six1-Eya2 blk -74*, CtBP-E1A blk 4, RGS4 inh -21% and GRP78 ERSR act 0%.
For CC1(CCc2ccccc2)NC(=O)N(Cc2nnc(-c3ccccc3Br)o2)C1=O (stereo not given) the results were pAkt inh -108%*, Six1-Eya2 blk 11, CtBP-E1A blk 0, RGS4 inh 3% and GRP78 ERSR act 3%.
For Cc1c(CC(=O)O)c(=O)oc2cc(OCc3nn[nH]n3)ccc12 the results were pAkt inh -98%*, Six1-Eya2 blk -2, CtBP-E1A blk 5, RGS4 inh -8% and GRP78 ERSR act -5%.
c1coc(CNc2nc[n+]3c4c2ncn4CC3)c1 was read as RGS4 inh 7%.
Screening Cc1ccc(NCCN(C)C)c2c(=O)c3cc(O)ccc3sc12 returned pAkt inh inactive, Six1-Eya2 blk inconclusive, CtBP-E1A blk -68*, RGS4 inh -15% and GRP78 ERSR act inconclusive.
CN1C(=O)C(CC(=O)N2CCN(C(c3ccccc3)c3ccccc3)CC2)N(C)C1=O (stereo not given) was read as pAkt inh -115%*, Six1-Eya2 blk 3, CtBP-E1A blk 5, RGS4 inh 26% and GRP78 ERSR act 3%.
For CC(C)(C)c1nnc(N/N=C/c2cc(Br)ccc2O)n(N)c1=O the results were pAkt inh inactive, Six1-Eya2 blk -90*, CtBP-E1A blk -94*, RGS4 inh 0% and GRP78 ERSR act 1%.
`CCn1c(-c2ccccc2F)nc2cc(NC(C)=O)cc(C(=O)N3CCCC3c3nccs3)c21` (stereo not given) gave GRP78 ERSR act -5%.
For Cc1cccc(C)c1NC(=O)c1ccc(-c2ccc(Cl)cc2Cl)o1 the results were pAkt inh -115%*, Six1-Eya2 blk 2, CtBP-E1A blk -2, RGS4 inh 13% and GRP78 ERSR act -5%.
`CCNc1ncc2nc(C)c(=O)n(CCC#N)c2n1` gave GRP78 ERSR act -1%.
Screening CCn1nc(C)c(CN2Cc3ccccc3OC(c3ccccc3OC)C2)c1C (stereo not given) returned GRP78 ERSR act -2%.
CCCS(=O)(=O)N1CCCC(C(=O)NC(C)c2ccc3c(c2)OCCO3)C1 (stereo not given) was read as pAkt inh -114%*, Six1-Eya2 blk 0, CtBP-E1A blk 3, RGS4 inh -16% and GRP78 ERSR act -4%.
`COCCCNc1ncnc2sc(C(=O)N3CCCCC3)c(C)c12` gave GRP78 ERSR act -5%.
For CCOc1cccc(CN2CCC(n3cc(C(=O)N4CCCCC4)nn3)CC2)c1O the results were GRP78 ERSR act -1%.
For COc1ccc2c(c1)CCC2=O the results were GRP78 ERSR act -2%.
`CCCSS/C(CCO)=C(/C)N(C=O)Cc1cnc(C)nc1N` gave GRP78 ERSR act -11%.
For O=Cc1ccc(OC(=O)/C=C/c2ccccc2)cc1 the results were pAkt inh inactive, Six1-Eya2 blk inconclusive, CtBP-E1A blk -94*, RGS4 inh -18% and GRP78 ERSR act 0%.
`O=[N+]([O-])c1ccc(NN=Cc2cccc3ccccc23)cc1` gave pAkt inh inactive, Six1-Eya2 blk 1, CtBP-E1A blk 4, RGS4 inh 22% and GRP78 ERSR act -1%.
